A selection: hits, their analogues and other compounds. The true share with any hit is near 21%.
Pf growth 96h: P. falciparum growth inhibition at 96 hours; P. falciparum luciferase reporter growth, 96 h; Potency, µM (top dose mostly 28.7 µM), for inactives: at the highest dose activity change, negative = inhibition, usual class: inhibitors; 320,000 compounds, 6.9% hits; active = well fitted inhibition curve with a large enough effect; inconclusive = small, poorly fitted or top-dose-only effect, or another doubt; inactive = no such curve, though single readings can be large or run the other way; note: potency is the fitted concentration of half-maximal effect; % is set by controls: 0 for no effect and ±100 for the full control effect
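Erythrocytes infected with luciferase-expressing P. falciparum were dispensed at 2% hematocrit and 0.05% parasitemia (final), then incubated with compounds 96 hours at 37 C in 5% CO2. Luminescence after detection reagent addition reported growth.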
SARS PLP yeast: inhibitors of SARS-CoV papain-like protease in yeast | 330,000 compounds, 0.19% hits | Potency, µM (doses to about 32.9 µM), for the others: at the highest dose activity, positive = growth rescue, actives largely listed as activators | AID 485353 | S. cerevisiae expressing SARS-CoV PLpro, growth rescue; note: potency is the fitted concentration of half-maximal effect; 0% is about no effect; nearly all actives have a fitted effect of over 55% in size
CHX counter: counter-screen for Shiga toxin inhibitors: cycloheximide protein synthesis inhibition. max response, %. cell reporter, cycloheximide protein synthesis inhibition counterscreen. 300,000 compounds, 12% hits; in the data active = max response mostly above about 13%, no sharp cut-off; inactive = mostly below about 14%; note: read at 38.3 µM for the half of the compounds with a filed dose; 0% is about no effect
Pf growth 48h: inhibits P. falciparum growth in the first generation, 48 h; P. falciparum luciferase growth in erythrocytes, 48 h; Potency, µM (doses to about 28.7 µM), inactives show at the highest dose activity change, negative = inhibition, most hits filed as inhibitors; 310,000 compounds, 5.9% hits; AID 504832; active = well fitted inhibition curve with a large enough effect; inconclusive = small, poorly fitted or top-dose-only effect, or another doubt; inactive = no such curve, though single readings can be large or run the other way; note: potency is the fitted concentration of half-maximal effect; % is set by controls: 0 for no effect and ±100 for the full control effect
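Cell-based growth assay: transgenic P. falciparum expressing firefly luciferase, cultured in red cells within RPMI 1640 containing 0.5% w/v Albumax, 24 mM bicarbonate and gentamycin. A drop in luciferase activity indicates inhibition.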
NS1 inh: inhibitors of influenza NS1 protein function. 270,000 compounds, 0.4% hits. Potency, µM (titrated, usually from 46.1 µM), inactives show at the top dose activity, positive = more growth; note: potency is the fitted concentration of half-maximal effect; actives are rising curves; nearly all actives have a fitted effect of over 50% in size
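A cell-based growth assay was used: compounds that relieve NS1-induced slow growth of budding yeast raise OD600. Assay medium was yeast nitrogen base with ammonium sulphate and -URA supplement, pH 6.0, with 2% galactose.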
Shiga toxin inh: blocks Shiga toxin action in Vero cells; Vero cells, Shiga toxin protein synthesis inhibition reporter; inhibition, % at 38.7 µM; 290,000 compounds, 9.2% hits; AID 2315; in the data active = inhibition mostly above about 28%, no sharp cut-off; inactive = mostly below about 43%; note: 0% is about no effect
* = called active by the depositor; ? = inconclusive; / = no result given; + = active, no number; [ ] = another dose, or the depositor's remark. Unless noted, calls come from the whole dose curve.

SMILES	Pf growth 96h	SARS PLP yeast	CHX counter	Pf growth 48h	NS1 inh	Shiga toxin inh
CCOc1cc(N2CCOCC2)c(OCC)cc1NC(=O)CSc1ncccc1C(=O)O	/	2.1%	/	/	/	/
O=Cc1c(N2CCSCC2)nc2ccccn2c1=O	12.5%	-0.2%	1.0	6.0%	5.4%	1.2
Brc1ccc(OCc2nc3ccccc3[nH]2)cc1	169.0%	-6.7%	55.4*	142.6%	-4.6%	93.6*
CN(C)/C=C1\Cc2ccccc2C1=O	7.0%	-2.2%	45.7*	19.2%	-0.2%	112.9*
O=C(CSc1ncccn1)N/N=C/c1cccc(OC2CSC2)c1	11.7µM*	2.0%	12.7	4.6%	/	-5.8
COc1ccccc1-c1noc(-c2cccnc2)n1	105.5%	-9.7%	29.2*	102.8%	-3.6%	66.7*
CN1CC(=O)N(C)c2ncn(Cc3ccccc3)c2C1=O	8.28µM*	2.7%	-2.5	26.1%	1.9%	7.7
COc1ccc2nc3oc(C(=O)N4CCC(C(N)=O)CC4)cc3cc2c1	-60.9%	4.5%	11.3	11.7µM*	-4.6%	33.5
Cc1cc(C=C2C(=O)NC(=S)NC2=O)c(C)n1-c1ccc2c(c1)OCO2	?	-9.8%	38.6*	-2.9%	?	23.6*
O=C(CSc1nc2ccccc2c(=O)n1Cc1ccco1)Nc1cccc(O)c1	13.1µM*	0.7%	19.0*	10.8%	3.7%	42.7
CCCOc1ccc(C(=O)CCC(=O)OCC(=O)N2CC(=O)Nc3ccccc32)cc1	51.7%	-5.4%	32.5*	/	3.7%	-7.1
CCOc1ccc(NC(=S)N(CC)Cc2ccccc2)cc1	24.5%	7.7%	32.1*	13.1%	/	34.4
CCN(CC)N=Nc1ccc(S(=O)(=O)Nc2nc(C)cc(C)n2)cc1	?	0.1%	-4.1	0.0%	2.9%	-7.6
CC(C)c1onc(C(=O)Nc2cccc(O)c2)c1[N+](=O)[O-]	92.3%	1.0%	31.4*	-29.4%	/	145.4*
COc1ccc(C(=O)OCCOc2cccc(Cl)c2)cc1S(=O)(=O)N1CCOCC1	30.6%	2.1%	-1.2	0.4%	-2.3%	4.2
Cc1ccc2nc(N(CCN(C)C)C(=O)c3cc(Cl)sc3Cl)sc2c1	8.1%	-5.3%	21.8*	41.0%	-3.9%	32.8*
COc1ccc(/C(C)=N/NC(=O)c2cc(-c3cccnc3)nc3ccccc23)cc1	7.5%	5.4%	-1.4	13.4%	0.6%	-12.3
Cc1ccc(S(=O)(=O)Nc2ccc3c(c2)nc2n3CCN(Cc3ccccc3)C2)cc1	?	-5.0%	-2.6	?	?	35.9
Cc1ccc(NC(=O)CC(C(=O)O)c2ccccc2)cc1 (stereo not given)	25.7%	1.5%	-1.2	1.2%	6.0%	-2.9
CCOc1ccc2nc(-c3ccccc3)[nH]c2c1	0.5%	-15.2%	35.5*	32.1%	-135.9%	70.9*
COc1cc(CNCCSc2nnnn2C)cc(Br)c1OCc1ccccc1	1.6%[5.75 µM]	0.5%	-1.7	?	2.9%	-6.1
COc1ccc(C(NC(=O)C(C)C)c2c(O)ccc3ccccc23)cc1 (stereo not given)	-0.5%	-0.5%	-4.0	?	1.8%	-15.9
Nc1c(C(=O)Nc2ccc3c(c2)OCCO3)nnn1Cc1ccc(Cl)cc1	211.9%	1.8%	/	100.8%	/	/
COC(=O)[C@@]1(Cc2ccc(OC)cc2)[C@@H]2C(=CC(=O)[C@H]2CC(=O)C(=O)N2CCCC2)CN1C(=O)c1ccccc1	?	-5.4%	-3.9	10.4µM*	-16.0%	-17.2
C/C(=N\NC(=O)c1cc(-c2ccncc2)nc2ccccc12)c1ccc(OC(F)F)cc1	3.29µM*	2.6%	-4.3	-26.8%	/	-5.0
SMILES	Pf growth 96h	SARS PLP yeast	CHX counter	Pf growth 48h	NS1 inh	Shiga toxin inh
CC1Cc2ccccc2N1C(=O)CSc1nnc2n1C(C)(C)Cc1ccccc1-2 (stereo not given)	2.62µM*	1.9%	-3.9	?	-15.5%	-7.7
Cc1cccc(C(=O)N[C@H](C(=O)Nc2nc3ccc(S(C)(=O)=O)cc3s2)C(C)C)c1	?	1.4%	7.6	?	-0.6%	-3.4
CCC(=O)Nc1ccc(NC(=O)Cc2ccccc2)cn1	/	6.3%	-4.1	68.5%	-3.6%	-3.5
Cc1cccc(/C(N)=N/OC(=O)c2ccc(F)cc2)c1	11.6%	-81.1%	73.0*	?	-58.8%	85.9*
Cc1ccc(Oc2nc(CN3CCOCC3)nc3sc4c(c23)CCC(C)C4)cc1C (stereo not given)	?	-89.2%	-2.9	11.7µM*	-2.9%	-11.3
COC(CNC(=S)Nc1ccc([N+](=O)[O-])cc1)OC	7.2%	18.6%	14.1*	54.0%	8.8%	+
CC1=CCC2C(=O)N(c3ccc(OC(=O)c4ccco4)cc3)C(=O)C2C1 (stereo not given)	13.7%	0.3%	1.7	2.0%	-6.6%	-1.6
CC1=CC(=O)C(C(C)=Nc2ccccc2Cl)C(=O)O1 (stereo not given)	31.9%	0.9%	-3.2	-4.7%	-2.8%	19.1
COc1ccc(CC(=O)NCC2CCCN(Cc3ccccc3Cl)C2)cc1 (stereo not given)	184.0%	-3.6%	-2.7	-17.2%	5.4%	-8.2
CC1CCN(CC(=O)NCc2ccco2)CC1	8.5%	2.5%	0.4	9.1%	-0.4%	-15.3
Cc1ccc(NNC(=O)C(O)(c2cccc(C(F)(F)F)c2)c2cccc(C(F)(F)F)c2)cc1	?	-65.7%	-4.5	13.1µM*	-24.4%	-12.6
O=C1CC(NS(=O)(=O)c2ccccc2F)CN1c1ccc2c(c1)OCCO2 (stereo not given)	-8.1%	0.8%	/	13.9%	/	/
CCN1C(=O)[C@H]2[C@@H](c3ccc(-c4ccc(OC)cc4)c(OC)c3)N[C@@](Cc3ccccc3)(C(=O)OC)[C@H]2C1=O	/	12.2%	/	/	/	/
COC(=O)CNc1nc(-c2cccnc2)nc2ccccc12	?	-5.5%	-1.2	-5.3%	-52.8%	-21.1
O=C(c1ccccc1)c1ccc(-c2ccc(O)cc2)cc1	127.0%	-4.4%	39.8*	90.5%	-3.9%	67.7*
O=C(OCc1ccc(Cl)cc1)c1ccccc1C(=O)c1ccccc1	7.7%	-2.3%	21.4*	28.6%	-21.3%	60.2
COc1cccc(Nc2nc(-c3sc(C)nc3C)cs2)c1	-1.7%	-24.4%	42.3*	32.4%	-120.4%	61.8*
O=C(CSc1cccs1)NCCc1ccccc1	44.5%	-1.7%	41.6*	28.0%	6.8%	+
COc1ccc(CN2CCNC(=O)C2CC(=O)N(C)Cc2nccn2C)cc1OC (stereo not given)	2.9%	1.5%	11.1	8.7%	1.1%	9.3
O=C(C/C=N\OCc1ccc([N+](=O)[O-])cc1)Nc1ccc(F)cc1F	24.9%	2.1%	-3.2	15.2%	-9.8%	-5.0
CN(CC(=O)N1CCCCCC1)S(=O)(=O)c1ccc(Br)s1	34.2%	/	32.6*	20.3%	-4.0%	80.4*
O=C(NNc1c2ccccc2nc2ccccc12)c1ccccc1O	10.4µM*	3.6%	24.9*	?	-7.5%	27.4
